PubChem BioAssay
Records with an inconclusive call do not appear. For some of these results: Entries with a potency or affinity are not part of this list. Calls of active or inactive are those of the source. Unless noted, how the calls were made is not given here.

What was measured:
[1] = polyglutamine-triggered caspase-3 activation inhibitors, cell-based (AID 1583); conditions: polyglutamine-induced caspase-3 activation, cell assay; stronger effect = higher value;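 tested at 10 µM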
[2] = suppressors of polyQ aggregation in yeast, 75Q-TubU reporter (AID 1593); conditions: Yeast 75Q polyglutamine aggregation reporter
[3] = rescue of polyQ-huntingtin neuronal dysfunction in worms, whole organism, C. elegans mechanosensory neurons, N-terminal huntingtin (AID 1599); conditions: touch response, stronger effect = higher value
[4] = inhibitors of mitochondrial cytochrome c release, biochemical, purified mitochondria (AID 1603); conditions: stronger effect = lower value;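 further: mouse liver mitochondria challenged with calcium chloride; signal normalized to the plate average as 100%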
[5] = inhibitors of polyQ protein aggregation (AID 1604); conditions: polyglutamine-induced protein aggregation inhibition assay; stronger effect = higher value; tested at 2.5 µM
[6] = mitochondrial permeability transition inhibitors (AID 1580); conditions: isolated mitochondria, permeability transition inhibition
[7] = biological target: Huntingtin (Homo sapiens) (UniProt P42858); assay: inhibitors of mutant Htt aggregation in vitro, dose response, QA1 (AID 1584); conditions: in vitro mutant huntingtin aggregation assay; confirmation test; at 10 µM; stronger effect = lower value
Sequence of Huntingtin (Homo sapiens) (P42858 whole entry, looked up): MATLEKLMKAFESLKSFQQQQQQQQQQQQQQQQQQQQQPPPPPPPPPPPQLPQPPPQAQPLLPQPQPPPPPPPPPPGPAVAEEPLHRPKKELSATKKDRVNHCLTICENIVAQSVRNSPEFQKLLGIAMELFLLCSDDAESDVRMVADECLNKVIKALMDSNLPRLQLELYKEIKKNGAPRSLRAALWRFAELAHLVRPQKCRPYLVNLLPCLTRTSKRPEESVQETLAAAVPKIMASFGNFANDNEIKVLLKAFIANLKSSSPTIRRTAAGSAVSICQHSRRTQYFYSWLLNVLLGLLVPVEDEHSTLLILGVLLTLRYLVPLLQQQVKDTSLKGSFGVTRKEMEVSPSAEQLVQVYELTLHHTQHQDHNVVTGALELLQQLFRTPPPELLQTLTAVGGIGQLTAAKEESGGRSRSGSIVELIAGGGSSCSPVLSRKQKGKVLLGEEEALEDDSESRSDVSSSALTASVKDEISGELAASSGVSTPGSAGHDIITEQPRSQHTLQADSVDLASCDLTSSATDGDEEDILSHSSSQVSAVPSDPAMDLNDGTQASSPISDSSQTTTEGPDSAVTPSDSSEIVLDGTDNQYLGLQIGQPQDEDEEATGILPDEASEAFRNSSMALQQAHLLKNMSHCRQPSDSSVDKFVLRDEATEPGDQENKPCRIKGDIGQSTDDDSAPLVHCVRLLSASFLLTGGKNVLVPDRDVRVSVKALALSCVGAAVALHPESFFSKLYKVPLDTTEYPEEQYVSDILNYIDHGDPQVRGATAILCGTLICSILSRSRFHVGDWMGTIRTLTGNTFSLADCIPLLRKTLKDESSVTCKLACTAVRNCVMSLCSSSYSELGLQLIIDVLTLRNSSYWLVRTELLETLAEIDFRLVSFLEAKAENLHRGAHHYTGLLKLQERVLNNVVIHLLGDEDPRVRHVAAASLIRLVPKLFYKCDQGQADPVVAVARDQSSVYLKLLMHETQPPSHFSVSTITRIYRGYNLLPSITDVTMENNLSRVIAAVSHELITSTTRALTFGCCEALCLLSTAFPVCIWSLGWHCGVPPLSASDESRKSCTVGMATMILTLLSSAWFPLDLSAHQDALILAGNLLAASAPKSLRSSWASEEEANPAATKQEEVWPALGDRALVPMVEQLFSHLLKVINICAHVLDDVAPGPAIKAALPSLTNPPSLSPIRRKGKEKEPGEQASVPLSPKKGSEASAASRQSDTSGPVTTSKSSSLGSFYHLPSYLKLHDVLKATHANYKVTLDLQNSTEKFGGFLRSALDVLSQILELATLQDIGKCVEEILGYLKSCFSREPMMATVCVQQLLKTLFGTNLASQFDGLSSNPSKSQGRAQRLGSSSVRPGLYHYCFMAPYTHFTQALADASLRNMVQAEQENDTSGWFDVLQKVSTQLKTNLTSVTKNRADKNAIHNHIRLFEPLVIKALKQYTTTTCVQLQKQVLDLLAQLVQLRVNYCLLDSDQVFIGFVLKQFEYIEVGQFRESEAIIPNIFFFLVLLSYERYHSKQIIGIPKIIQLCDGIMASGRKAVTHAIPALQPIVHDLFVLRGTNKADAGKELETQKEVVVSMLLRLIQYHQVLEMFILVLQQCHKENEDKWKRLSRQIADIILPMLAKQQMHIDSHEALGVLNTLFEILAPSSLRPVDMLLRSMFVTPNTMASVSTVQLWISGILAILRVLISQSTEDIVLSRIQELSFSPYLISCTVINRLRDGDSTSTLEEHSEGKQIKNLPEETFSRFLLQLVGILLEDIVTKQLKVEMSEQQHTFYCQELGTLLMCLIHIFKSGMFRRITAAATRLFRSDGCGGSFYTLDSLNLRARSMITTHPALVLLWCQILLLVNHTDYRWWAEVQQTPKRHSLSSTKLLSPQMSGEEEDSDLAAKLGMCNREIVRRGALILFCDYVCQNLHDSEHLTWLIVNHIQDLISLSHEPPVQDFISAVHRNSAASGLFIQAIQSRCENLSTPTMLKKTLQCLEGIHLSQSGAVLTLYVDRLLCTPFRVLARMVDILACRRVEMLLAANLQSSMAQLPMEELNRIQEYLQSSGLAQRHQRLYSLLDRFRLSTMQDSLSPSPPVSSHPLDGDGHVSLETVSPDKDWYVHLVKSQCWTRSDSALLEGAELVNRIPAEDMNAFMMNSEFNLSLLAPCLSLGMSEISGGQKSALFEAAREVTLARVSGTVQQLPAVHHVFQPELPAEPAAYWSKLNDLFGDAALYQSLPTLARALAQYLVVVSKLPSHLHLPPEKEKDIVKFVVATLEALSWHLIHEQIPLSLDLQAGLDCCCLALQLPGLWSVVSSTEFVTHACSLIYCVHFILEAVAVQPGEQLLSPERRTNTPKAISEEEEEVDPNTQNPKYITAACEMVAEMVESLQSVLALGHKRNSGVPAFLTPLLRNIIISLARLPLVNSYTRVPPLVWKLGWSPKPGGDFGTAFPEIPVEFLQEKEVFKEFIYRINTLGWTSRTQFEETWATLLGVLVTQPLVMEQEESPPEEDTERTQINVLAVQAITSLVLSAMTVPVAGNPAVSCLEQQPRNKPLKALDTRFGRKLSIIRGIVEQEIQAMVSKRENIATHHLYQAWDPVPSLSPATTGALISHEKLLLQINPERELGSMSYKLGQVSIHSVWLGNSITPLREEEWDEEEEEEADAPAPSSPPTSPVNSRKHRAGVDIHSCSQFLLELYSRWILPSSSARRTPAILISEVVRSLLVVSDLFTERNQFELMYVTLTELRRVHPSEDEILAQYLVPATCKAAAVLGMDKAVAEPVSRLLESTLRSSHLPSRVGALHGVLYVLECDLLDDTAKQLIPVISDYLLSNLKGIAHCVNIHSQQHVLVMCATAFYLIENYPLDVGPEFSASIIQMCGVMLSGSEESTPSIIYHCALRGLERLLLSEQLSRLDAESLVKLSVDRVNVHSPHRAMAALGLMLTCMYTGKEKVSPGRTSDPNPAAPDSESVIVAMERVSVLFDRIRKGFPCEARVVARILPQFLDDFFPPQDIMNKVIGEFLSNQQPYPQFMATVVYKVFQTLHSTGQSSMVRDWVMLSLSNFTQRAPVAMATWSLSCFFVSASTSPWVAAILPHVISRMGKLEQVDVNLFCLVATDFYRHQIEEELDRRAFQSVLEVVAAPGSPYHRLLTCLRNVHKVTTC

[8] = inhibitors of polyQ aggregate elongation, biochemical, solid-phase synthetic aggregates, QA3 (AID 1585); conditions: biotin-polyQ incorporation; EC50: measured here: elongation inhibition potency; inhibition: at 100 µM, stronger effect = higher value
[9] = biological target: ATP-dependent translocase ABCB1 (Homo sapiens) (UniProt P08183); assay: MDR1 (ABCB1) efflux transporter inhibition, cell-based (AID 377; in the data active means fluorescence slope change above about 50%); conditions: MDR1-expressing cells, fluorescent substrate accumulation slope; stronger effect = higher value; concentration not given here
Sequence of ATP-dependent translocase ABCB1 (Homo sapiens) (P08183 whole entry, looked up): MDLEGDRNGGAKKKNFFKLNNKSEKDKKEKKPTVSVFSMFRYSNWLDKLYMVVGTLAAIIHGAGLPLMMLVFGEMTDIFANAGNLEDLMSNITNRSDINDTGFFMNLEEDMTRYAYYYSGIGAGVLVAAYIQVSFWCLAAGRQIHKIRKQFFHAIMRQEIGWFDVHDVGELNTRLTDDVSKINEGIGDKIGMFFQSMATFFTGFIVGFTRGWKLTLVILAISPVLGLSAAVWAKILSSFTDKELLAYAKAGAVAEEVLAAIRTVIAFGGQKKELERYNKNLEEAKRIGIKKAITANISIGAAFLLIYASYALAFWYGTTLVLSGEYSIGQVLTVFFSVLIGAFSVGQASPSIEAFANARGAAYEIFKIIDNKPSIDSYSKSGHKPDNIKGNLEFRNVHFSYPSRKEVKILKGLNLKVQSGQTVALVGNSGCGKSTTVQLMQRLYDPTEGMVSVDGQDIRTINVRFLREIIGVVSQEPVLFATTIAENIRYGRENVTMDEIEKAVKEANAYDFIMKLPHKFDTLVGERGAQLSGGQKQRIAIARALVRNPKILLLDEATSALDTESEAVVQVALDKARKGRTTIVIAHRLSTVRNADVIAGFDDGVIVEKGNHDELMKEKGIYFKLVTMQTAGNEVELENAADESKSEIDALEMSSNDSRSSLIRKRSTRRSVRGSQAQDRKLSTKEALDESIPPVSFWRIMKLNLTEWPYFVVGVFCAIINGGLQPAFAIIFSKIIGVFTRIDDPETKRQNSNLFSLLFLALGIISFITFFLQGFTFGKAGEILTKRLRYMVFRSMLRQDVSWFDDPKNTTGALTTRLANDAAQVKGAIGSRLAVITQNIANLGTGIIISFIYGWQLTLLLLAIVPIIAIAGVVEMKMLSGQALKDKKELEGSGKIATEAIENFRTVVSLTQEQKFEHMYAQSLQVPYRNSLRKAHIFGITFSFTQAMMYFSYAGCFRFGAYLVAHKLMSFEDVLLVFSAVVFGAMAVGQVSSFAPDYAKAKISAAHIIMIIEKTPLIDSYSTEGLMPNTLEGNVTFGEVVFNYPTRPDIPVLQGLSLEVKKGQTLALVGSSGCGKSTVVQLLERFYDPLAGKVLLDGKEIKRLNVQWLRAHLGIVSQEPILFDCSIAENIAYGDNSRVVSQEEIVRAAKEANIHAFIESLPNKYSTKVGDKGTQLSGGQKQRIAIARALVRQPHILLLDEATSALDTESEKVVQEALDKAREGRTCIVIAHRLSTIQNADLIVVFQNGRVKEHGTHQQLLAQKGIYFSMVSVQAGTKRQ

Row | SMILES | inhibition [1] | score [2] | rescue above control [3] | cytochrome c release ratio [4] | inhibition of aggregation [5] | EC50 [6] | aggregation ratio [7] | EC50 [8] | inhibition [8] | fluorescence slope change [9]
1 | CCOC(N)=O | -5.88% | 1.23 | -10 | 0.98 | 58.9% |  |  |  |  | 
2 | CC1(C)S[C@@H]2[C@H](NC(=O)C(C(=O)O)c3ccccc3)C(=O)N2[C@H]1C(=O)O (stereo partly drawn) | 9.67% | 1.9 | -7.2 | 0.95 | 60.9% |  |  |  |  | 
3 | Cn1c(=O)c2c(ncn2CC(O)CO)n(C)c1=O (stereo not drawn) | -0.09% | 1.08 | -16.2 | 1.19 | 21.9% |  |  |  |  | 
4 | Oc1c(Cl)cc(Cl)c(Cl)c1Cc1c(O)c(Cl)cc(Cl)c1Cl | 5.38% | -1.67 | -6.64 | 0.45 | 91.6% | 0.3 µM (active) |  |  |  | 
5 | C=Cc1c(C)c2cc3[nH]c(cc4nc(cc5nc(cc1[nH]2)C(C)=C5CCC(=O)O)C(CCC(=O)O)=C4C)c(C)c3C=C | 39.5% | 0.75 |  | 1.37 | 77.5% |  | 0.595 | 106 µM | 59% (active) | 
6 | CCC(Cc1c(I)cc(I)c(N)c1I)C(=O)O (stereo not drawn) | -9.96% | -1.24 | -0.81 | 1.14 | 1.96% |  |  |  |  | 
7 | CO[C@@]1(NC(=O)C(C(=O)O)c2ccc(O)cc2)C(=O)N2C(C(=O)O)=C(CSc3nnnn3C)CO[C@@H]21 (stereo partly drawn) | 10.7% | 1.04 | 12.8 | 0.83 | 72.2% |  |  | 2 µM | 91.1% (active) | 63.7% (active)
8 | COc1ccc2cc3[n+](cc2c1OC)CCc1cc2c(cc1-3)OCO2 | -15.4% | 0.32 | 10.8 | 0.96 | 65.2% |  |  |  |  | 
9 | CC(=O)Oc1ccc(C(c2ccc(OC(C)=O)cc2)c2ccccn2)cc1 | 10.5% | 1.05 | 5.96 | 1.37 | 74.4% |  |  |  |  | 
10 | Cc1ccc(C(C)C)cc2c(C)ccc1-2 | 0.23% | -2.73 | 1.94 | 3.4 | 30.6% |  |  | 57 µM | 73.4% (active) | 
